# Reference: paper PMC9911399, “Two distinct binding modes provide the RNA-binding protein RbFox with extraordinary sequence specificity”
# Residue numbers refer to the chain shown, from its start. Whole data set: some 16,000 sequences, median “ka relative to ugcaugu” near 0.0091, cut for the highest 2% near 0.032. The full list was thinned out, with the highest values kept by preference.
# T1: RBFOX1 RRM (Homo sapiens, UniProt Q9NWB1 109-208)
# T1 sequence: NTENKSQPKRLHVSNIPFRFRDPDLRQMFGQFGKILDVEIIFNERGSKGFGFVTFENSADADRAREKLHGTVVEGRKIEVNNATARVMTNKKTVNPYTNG
# B1: GUUAUGC (DNA:RNA)
# RNA: GGGAGACCGGAAUUCAGAUUGUCCGUUAUGCUUAAAUCCCGUCGUAGCCACCA
# DNA 1: CAATCTGAATTCCGGTCTCCC
# DNA 2: TGGTGGCTACGACGGGATT
# B2: GAAUGCU (DNA:RNA)
# RNA: B1 RNA with U26A, U27A, A28U, U29G, G30C, C31U
# DNA 1: CAATCTGAATTCCGGTCTCCC
# DNA 2: TGGTGGCTACGACGGGATT
# B3: GGCAUGC (DNA:RNA)
# RNA: B1 RNA with U26G, U27C
# DNA 1: CAATCTGAATTCCGGTCTCCC
# DNA 2: TGGTGGCTACGACGGGATT
# B4: GCAUGCU (DNA:RNA)
# RNA: B1 RNA with U26C, U27A, A28U, U29G, G30C, C31U
# DNA 1: CAATCTGAATTCCGGTCTCCC
# DNA 2: TGGTGGCTACGACGGGATT
# B5: GUCAUGC (DNA:RNA)
# RNA: B1 RNA with U27C
# DNA 1: CAATCTGAATTCCGGTCTCCC
# DNA 2: TGGTGGCTACGACGGGATT
# B6: GUAUGCU (DNA:RNA)
# RNA: B1 RNA with U27A, A28U, U29G, G30C, C31U
# DNA 1: CAATCTGAATTCCGGTCTCCC
# DNA 2: TGGTGGCTACGACGGGATT
# B7: CGCAUGC (DNA:RNA)
# RNA: B1 RNA with G25C, U26G, U27C
# DNA 1: CAATCTGAATTCCGGTCTCCC
# DNA 2: TGGTGGCTACGACGGGATT
# B8: GCAUUGC (DNA:RNA)
# RNA: B1 RNA with U26C, U27A, A28U
# DNA 1: CAATCTGAATTCCGGTCTCCC
# DNA 2: TGGTGGCTACGACGGGATT
# B9: GCCAUGC (DNA:RNA)
# RNA: B1 RNA with U26C, U27C
# DNA 1: CAATCTGAATTCCGGTCTCCC
# DNA 2: TGGTGGCTACGACGGGATT
# B10: UGAGAAA (DNA:RNA)
# RNA: GGGAGACCGGAAUUCAGAUUGUCCUGAGAAAUUAAAUCCCGUCGUAGCCACCA
# DNA 1: CAATCTGAATTCCGGTCTCCC
# DNA 2: TGGTGGCTACGACGGGATT
# B11: UCCUACG (DNA:RNA)
# RNA: B10 RNA with G26C, A27C, G28U, A30C, A31G
# DNA 1: CAATCTGAATTCCGGTCTCCC
# DNA 2: TGGTGGCTACGACGGGATT
# B12: AACCACA (DNA:RNA)
# RNA: B10 RNA with U25A, G26A, A27C, G28C, A30C
# DNA 1: CAATCTGAATTCCGGTCTCCC
# DNA 2: TGGTGGCTACGACGGGATT
# B13: ACAUAGU (DNA:RNA)
# RNA: B10 RNA with U25A, G26C, G28U, A30G, A31U
# DNA 1: CAATCTGAATTCCGGTCTCCC
# DNA 2: TGGTGGCTACGACGGGATT
# B14: CGCCAUA (DNA:RNA)
# RNA: B10 RNA with U25C, A27C, G28C, A30U
# DNA 1: CAATCTGAATTCCGGTCTCCC
# DNA 2: TGGTGGCTACGACGGGATT
# B15: AUUUUUA (DNA:RNA)
# RNA: B1 RNA with G25A, A28U, G30U, C31A
# DNA 1: CAATCTGAATTCCGGTCTCCC
# DNA 2: TGGTGGCTACGACGGGATT
# B16: UGUUCCG (DNA:RNA)
# RNA: B10 RNA with A27U, G28U, A29C, A30C, A31G
# DNA 1: CAATCTGAATTCCGGTCTCCC
# DNA 2: TGGTGGCTACGACGGGATT
# B17: CCGCACG (DNA:RNA)
# RNA: B10 RNA with U25C, G26C, A27G, G28C, A30C, A31G
# DNA 1: CAATCTGAATTCCGGTCTCCC
# DNA 2: TGGTGGCTACGACGGGATT
# B18: GCACGAU (DNA:RNA)
# RNA: B10 RNA with U25G, G26C, G28C, A29G, A31U
# DNA 1: CAATCTGAATTCCGGTCTCCC
# DNA 2: TGGTGGCTACGACGGGATT
# B19: GCACGAG (DNA:RNA)
# RNA: B10 RNA with U25G, G26C, G28C, A29G, A31G
# DNA 1: CAATCTGAATTCCGGTCTCCC
# DNA 2: TGGTGGCTACGACGGGATT
# B20: GCACACG (DNA:RNA)
# RNA: B10 RNA with U25G, G26C, G28C, A30C, A31G
# DNA 1: CAATCTGAATTCCGGTCTCCC
# DNA 2: TGGTGGCTACGACGGGATT
# B21: UCGUCCG (DNA:RNA)
# RNA: B10 RNA with G26C, A27G, G28U, A29C, A30C, A31G
# DNA 1: CAATCTGAATTCCGGTCTCCC
# DNA 2: TGGTGGCTACGACGGGATT
# B22: CGCACCG (DNA:RNA)
# RNA: B1 RNA with G25C, U26G, U27C, U29C, G30C, C31G
# DNA 1: CAATCTGAATTCCGGTCTCCC
# DNA 2: TGGTGGCTACGACGGGATT
# B23: ACGCACG (DNA:RNA)
# RNA: B10 RNA with U25A, G26C, A27G, G28C, A30C, A31G
# DNA 1: CAATCTGAATTCCGGTCTCCC
# DNA 2: TGGTGGCTACGACGGGATT
# B24: GCACGUA (DNA:RNA)
# RNA: B10 RNA with U25G, G26C, G28C, A29G, A30U
# DNA 1: CAATCTGAATTCCGGTCTCCC
# DNA 2: TGGTGGCTACGACGGGATT
# B25: UCGCACG (DNA:RNA)
# RNA: B10 RNA with G26C, A27G, G28C, A30C, A31G
# DNA 1: CAATCTGAATTCCGGTCTCCC
# DNA 2: TGGTGGCTACGACGGGATT
# B26: GCACGAA (DNA:RNA)
# RNA: B10 RNA with U25G, G26C, G28C, A29G
# DNA 1: CAATCTGAATTCCGGTCTCCC
# DNA 2: TGGTGGCTACGACGGGATT
# B27: UCGCACC (DNA:RNA)
# RNA: B10 RNA with G26C, A27G, G28C, A30C, A31C
# DNA 1: CAATCTGAATTCCGGTCTCCC
# DNA 2: TGGTGGCTACGACGGGATT
# B28: GCACGUG (DNA:RNA)
# RNA: B1 RNA with U26C, U27A, A28C, U29G, G30U, C31G
# DNA 1: CAATCTGAATTCCGGTCTCCC
# DNA 2: TGGTGGCTACGACGGGATT
# B29: UUUCUCU (DNA:RNA)
# RNA: B1 RNA with G25U, A28C, G30C, C31U
# DNA 1: CAATCTGAATTCCGGTCTCCC
# DNA 2: TGGTGGCTACGACGGGATT
# B30: CAUGAAC (DNA:RNA)
# RNA: B10 RNA with U25C, G26A, A27U, A31C
# DNA 1: CAATCTGAATTCCGGTCTCCC
# DNA 2: TGGTGGCTACGACGGGATT
# B31: CGAUGUC (DNA:RNA)
# RNA: B10 RNA with U25C, G28U, A29G, A30U, A31C
# DNA 1: CAATCTGAATTCCGGTCTCCC
# DNA 2: TGGTGGCTACGACGGGATT
# Target: T1, RBFOX1 RRM
# Test: EMSA; HiTS-Eq, 1 nM pool, 10 min; buffer printed only for the single-RNA assays: 10 mM Tris pH 7.5, 150 mM NaCl, 3.4 mM EDTA, 0.001% NP-40, 30 C
# Conditions: tags: His6 N-terminal (pET28a); label: 5' 32P
# Method in brief: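 Purified wild-type or mutant RbFox RRM at increasing concentrations was equilibrated with 1 nM of 5′-radiolabelled RNA carrying 7 randomized nucleotides for 10 min in 50 µL. Unbound RNA was separated by 8% native PAGE and sequenced. Relative association constants came from read-count changes of each RNA species compared with the control reaction, normalised to the cognate motif.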
row,Binder,binding signal
1,B1,0.0151 KA relative to UGCAUGU
2,B2,0.0201 KA relative to UGCAUGU
3,B3,0.627 KA relative to UGCAUGU
4,B4,0.779 KA relative to UGCAUGU
5,B5,0.0144 KA relative to UGCAUGU
6,B6,0.018 KA relative to UGCAUGU
7,B7,0.895 KA relative to UGCAUGU
8,B8,0.0184 KA relative to UGCAUGU
9,B9,0.0131 KA relative to UGCAUGU
10,B10,0.016 KA relative to UGCAUGU
11,B11,0.00598 KA relative to UGCAUGU
12,B12,0.00121 KA relative to UGCAUGU
13,B13,0.00187 KA relative to UGCAUGU
14,B14,0.00265 KA relative to UGCAUGU
15,B15,0.00169 KA relative to UGCAUGU
16,B16,0.0186 KA relative to UGCAUGU

row,Binder,binding signal
1,B17,0.0481 KA relative to UGCAUGU
2,B18,0.0227 KA relative to UGCAUGU
3,B19,0.0362 KA relative to UGCAUGU
4,B20,0.00843 KA relative to UGCAUGU
5,B21,0.016 KA relative to UGCAUGU
6,B22,0.00744 KA relative to UGCAUGU
7,B23,0.0314 KA relative to UGCAUGU
8,B24,0.0281 KA relative to UGCAUGU
9,B25,0.0586 KA relative to UGCAUGU
10,B26,0.0197 KA relative to UGCAUGU
11,B27,0.0108 KA relative to UGCAUGU
12,B28,0.0821 KA relative to UGCAUGU
13,B29,0.0126 KA relative to UGCAUGU
14,B30,0.00509 KA relative to UGCAUGU
15,B31,0.0174 KA relative to UGCAUGU
